Data as given in the antibiotic and cytotoxicity screens of Wong et al. (2023).
The whole screen tested about 39,000 compounds, of which about 3,300 (8.5%) were called active. The full list was thinned out, with actives kept by preference.

What follows are compounds tested on HepG2 (assay: cytotoxicity call (relative viability < 0.9)). Settings: 10 µM.

SMILES	cytotoxicity call
C[C@@H]1CCCCO[C@H](CN(C)CC2CCCCC2)[C@H](C)CN([C@H](C)CO)C(=O)c2cc(NC(=O)Nc3ccccc3)ccc2O1	active
C[C@H]1Cc2cc(S(=O)(=O)N(C)CC(=O)N3CCOCC3)ccc2N1C(=O)C1CC1	inactive
CCCNC(=O)c1cc2c(c(-c3cccc(-c4cccc(F)c4)c3)n1)[C@@H](CCO)N([S@](=O)C(C)(C)C)C2	inactive
C[C@H](CO)N1C[C@H](C)[C@H](CN(C)C(=O)CN2CCOCC2)Oc2ncc(/C=C/c3ccccc3)cc2C1=O	inactive
C[C@@H]1CN([C@H](C)CO)C(=O)Cc2cc(NC(=O)Cc3cn(C)c4ccccc34)ccc2O[C@@H]1CN(C)Cc1ccc(Oc2ccccc2)cc1	active
Cc1ccc(S(=O)(=O)Nc2ccc3c(c2)C(=O)N([C@H](C)CO)C[C@@H](C)[C@@H](CN(C)S(=O)(=O)c2ccccc2)O3)cc1	inactive
O=C(CCCCCNC(=O)OC[C@H]1C(=O)O[C@@H](Cc2ccccc2)[C@H]2[C@H]3C(=CC(=O)[C@@H]3C3CC3)CN21)NO	inactive
C=C(NC(=O)C(=C)NC(=O)c1csc(C2=NC3c4csc(n4)C4NC(=O)c5csc(n5)C(C(C)(O)C(C)O)NC(=O)C5CSC(=N5)C(=CC)NC(=O)C(C(C)O)NC(=O)c5csc(n5)C3(CC2)NC(=O)C(C)NC(=O)C(=C)NC(=O)C(C)NC(=O)C(C(C)CC)NC2C=Cc3c(C(C)O)cc(nc3C2O)C(=O)OC4C)n1)C(N)=O (centres undefined)	active
C[C@@H]1CN([C@@H](C)CO)C(=O)c2cc(NC(=O)Nc3ccc4c(c3)OCO4)ccc2O[C@@H](C)CCCCO[C@@H]1CN(C)Cc1ccncc1	inactive
C[C@H](CO)N1C[C@H](C)[C@H](CN(C)Cc2ccc(C(=O)Nc3ccccc3N)cc2)Oc2ccc(NC(=O)Nc3ccc(C(F)(F)F)cc3)cc2CC1=O	active
COc1ccc(CN(C)C[C@H]2OCCCC[C@@H](C)Oc3ccc(NC(=O)NC4CCCCC4)cc3C(=O)N([C@@H](C)CO)C[C@H]2C)cc1	inactive
COC(=O)C[C@@H]1C(=O)NCCN1C(=O)NS(=O)(=O)c1ccc(C)cc1	inactive
C[C@H]1CN([C@@H](C)CO)C(=O)c2cccc(NC(=O)c3ccc(-c4nccs4)cc3)c2O[C@@H]1CN(C)S(=O)(=O)c1cn(C)cn1	inactive
C[C@@H]1CN([C@@H](C)CO)C(=O)c2cc(NC(=O)C3CC3)ccc2O[C@@H]1CN(C)S(=O)(=O)c1cccs1	inactive
COCC(=O)N1C[C@H](C)[C@@H](OC)CN(C)C(=O)c2ccc(NC(=O)Nc3ccccc3)cc2OC[C@H]1C	inactive
C[C@@H]1CN([C@@H](C)CO)C(=O)c2cc(NC(=O)Cn3cnnn3)ccc2O[C@H]1CN(C)C(=O)Nc1ccc2c(c1)OCO2	inactive
C[C@]12C(=O)N(CCCCCO)[C@@H]3C(=O)N(c4ccc(Cl)cc4)CC=C[C@]31O[C@@H]1/C=C\CCCOC(=O)[C@H]12	inactive
O=c1c(O)c(-c2ccccc2)oc2cc(O)ccc12	inactive
COc1ccc(C(=O)Nc2ccc3c(c2)C(=O)N(C)[C@H]2CC[C@H](CC(=O)NCC4CC4)O[C@H]2CO3)cc1	inactive
COC(=O)c1cn(C)cn1	inactive
C[C@H]1CN([C@@H](C)CO)C(=O)Cc2cc(NC(=O)Nc3ccc4c(c3)OCO4)ccc2O[C@H]1CN(C)Cc1ccc(Oc2ccccc2)cc1	inactive
COc1ccc(S(=O)(=O)N(C)C[C@@H]2Oc3ncc(-c4ccncc4)cc3C(=O)N([C@H](C)CO)C[C@H]2C)cc1	inactive

SMILES	cytotoxicity call
c1ccc(Oc2nnc(-c3ccccc3)c3ccccc23)cc1	inactive
Cc1ccc(S(=O)(=O)N(C)C[C@H]2Oc3ccc(NS(=O)(=O)c4c(C)noc4C)cc3C(=O)N([C@@H](C)CO)C[C@H]2C)cc1	inactive
C[C@@H]1CN([C@@H](C)CO)C(=O)c2cc(NC(=O)Nc3ccc(F)cc3)ccc2O[C@@H](C)CCCCO[C@H]1CN(C)Cc1ccc(C(F)(F)F)cc1	active
C[C@@H]1CN([C@@H](C)CO)C(=O)c2cccc(NS(=O)(=O)c3ccccc3)c2O[C@@H]1CN(C)Cc1ccc(Cl)c(Cl)c1	inactive
C[C@H]1CCCCO[C@H](CN(C)C(=O)Nc2cccc3ccccc23)[C@@H](C)CN([C@@H](C)CO)C(=O)c2cc(NC(=O)Cc3ccccc3)ccc2O1	inactive
C[C@H](CO)N1C[C@H](C)[C@@H](CN(C)C(=O)C2CC2)Oc2ncc(-c3ccc(C(=O)N(C)C)cc3)cc2C1=O	inactive
Cc1ccc(S(=O)(=O)N(C)C[C@H]2OCCCC[C@@H](C)Oc3ccc(NC(=O)NC4CCCCC4)cc3C(=O)N([C@@H](C)CO)C[C@H]2C)cc1	inactive
C[C@H](CO)N1C[C@H](C)[C@H](CN(C)C(=O)Nc2cccc(F)c2)OCc2ccccc2-c2ccccc2C1=O	inactive
CC(C)(C)S(=O)N1Cc2cc(C(=O)N3CCN(Cc4ccccc4)CC3)nc(-c3cccc(-c4cc5ccccc5o4)c3)c2[C@H]1CCO (some centres undefined)	active
C[C@@H]1CN([C@H](C)CO)C(=O)c2cc(NC(=O)CCCN(C)C)ccc2O[C@@H](C)CCCCO[C@@H]1CN(C)Cc1ccc(C(F)(F)F)cc1	inactive
CC(C)N1C[C@H](C)[C@@H](CN(C)Cc2cccc(Cl)c2)Oc2c(NC(=O)c3ccncc3)cccc2C1=O	inactive
COc1nn(C)cc1C(=O)Nc1ccon1	inactive
C[C@@H]1CN([C@@H](C)CO)C(=O)c2cccc(NC(=O)c3ccc(-c4nccs4)cc3)c2O[C@@H]1CN(C)C(=O)Nc1ccc2c(c1)OCO2	inactive
COc1ccc(S(=O)(=O)N[C@H]2CC[C@@H](CC(=O)N3CCC(Cc4ccccc4)CC3)O[C@@H]2CO)cc1	inactive
C[C@H]1CN([C@@H](C)CO)C(=O)c2cccc(NC(=O)Nc3ccc(C(F)(F)F)cc3)c2O[C@@H]1CN(C)C(=O)Nc1ccccc1	active
C[C@@H]1CN([C@@H](C)CO)C(=O)Cc2cc(NC(=O)Cc3cn(C)c4ccccc34)ccc2O[C@@H]1CN(C)CC1CCCCC1	active
COCCC(=O)N1C[C@H]2CN(c3cnn(C)c3)C(=O)[C@@H]2C1	inactive
C[C@@H]1CN([C@H](C)CO)C(=O)c2cc(C#CC3(O)CCCC3)cnc2O[C@H]1CN(C)C(=O)Cc1ccccc1	inactive
COc1ccc(NC(=O)N(C)C[C@H]2Oc3cc(C#CCN(C)C)ccc3S(=O)(=O)N([C@@H](C)CO)C[C@@H]2C)cc1	inactive
CN(C)CCNC(=O)[C@H]1CN(Cc2cnn(C)c2)Cc2ccnn2C1	inactive
Cc1ccc(S(=O)(=O)Nc2ccc3c(c2)CC(=O)N([C@@H](C)CO)C[C@@H](C)[C@@H](CN(C)Cc2ccc(-c4ccccc4)cc2)O3)cc1	active
Cc1ccc(S(=O)(=O)N(C)C[C@H]2Oc3c(NS(=O)(=O)c4cccs4)cccc3C(=O)N([C@H](C)CO)C[C@@H]2C)cc1	inactive

SMILES	cytotoxicity call
C[C@@H]1CN([C@@H](C)CO)C(=O)c2cc(NC(=O)CCC(F)(F)F)ccc2O[C@@H](C)CCCCO[C@@H]1CN(C)C(=O)Nc1cccc2ccccc12	inactive
COc1ccc(NC(=O)Nc2ccc3c(c2)CC(=O)N([C@@H](C)CO)C[C@H](C)[C@@H](CN(C)Cc2ccc(C(F)(F)F)cc2)O3)cc1	inactive
C[C@@H]1CN([C@H](C)CO)C(=O)Cc2cc(NS(=O)(=O)c3ccc(Cl)cc3)ccc2O[C@@H]1CN(C)Cc1ccc(-c2ccccc2)cc1	active
C[C@H](CO)N1C[C@H](C)[C@H](CN(C)Cc2ccc(C(F)(F)F)cc2)Oc2ccc(NC(=O)C3CCCCC3)cc2CC1=O	inactive
C[C@@H]1CN([C@H](C)CO)C(=O)Cc2cc(NC(=O)Nc3cccc4ccccc34)ccc2O[C@H]1CN(C)Cc1ccc2c(c1)OCO2	inactive
C[C@H]1CN([C@@H](C)CO)C(=O)Cc2cc(NC(=O)Nc3ccc(C(F)(F)F)cc3)ccc2O[C@@H]1CN(C)Cc1ccccc1	inactive
C[C@@H]1CN([C@@H](C)CO)C(=O)Cc2cc(NC(=O)Nc3ccccc3)ccc2O[C@H]1CN(C)Cc1ccc(Oc2ccccc2)cc1	inactive
CNC(=O)C[C@H]1CC[C@H]2[C@@H](COC[C@@H](O)CN2C(=O)Nc2ccc3c(c2)OCO3)O1	inactive
COc1ccc([Si](C)(C)[C@H]2[C@H](CCO)O[C@@]3(C(=O)N(Cc4ccccc4)c4ccc(N5C(=O)c6ccccc6Oc6ccccc65)cc43)[C@@H]2C)cc1	active
C[C@H]1CN([C@@H](C)CO)C(=O)c2cccc(NC(=O)c3nc4ccccc4s3)c2O[C@H]1CN(C)Cc1ccc(C(=O)Nc2ccccc2N)cc1	inactive
COc1ccc(NC(=O)Nc2ccc3c(c2)C(=O)N([C@H](C)CO)C[C@@H](C)[C@H](CN(C)Cc2ccc(Cl)c(Cl)c2)OCCCC[C@@H](C)O3)cc1	active
Cc1ccc(S(=O)(=O)N(C)C[C@@H]2OCCCC[C@H](C)Oc3ccc(NC(=O)CCC(F)(F)F)cc3C(=O)N([C@H](C)CO)C[C@H]2C)cc1	inactive
Cn1cc(N2C[C@]3(COCCN(C(=O)C4(C#N)CC4)C3)OCC2=O)cn1	inactive
COc1ccc(S(=O)(=O)Nc2ccc3c(c2)C(=O)N([C@@H](C)CO)C[C@@H](C)[C@H](CN(C)Cc2ccc(C(F)(F)F)cc2)OCCCC[C@@H](C)O3)cc1	active
COc1ccc(S(=O)(=O)N(C)C[C@H]2Oc3c(cccc3N(C)C)C(=O)N([C@@H](C)CO)C[C@H]2C)cc1	inactive
NCCC(=O)N[C@@H](Cc1cnc[nH]1)C(=O)O.[Zn+3]	inactive
CC1CC2C3CCC4=CC(=O)C=CC4(C)C3(Cl)C(O)CC2(C)C1(OC(=O)c1ccco1)C(=O)CCl (centres undefined)	active
CO[C@H]1CN(C)C(=O)c2cc(NS(C)(=O)=O)ccc2OC[C@H](C)N(C(=O)C2CCOCC2)C[C@@H]1C	inactive
COc1cccc(S(=O)(=O)N(C)C[C@@H]2Oc3ncc(-c4ccc(F)cc4)cc3C(=O)N([C@H](C)CO)C[C@@H]2C)c1	inactive
CC(C)Cc1ccc(CN2CC[C@@H](N)C2)cc1	inactive
